From PubChem BioAssay (NCATS)
Records with an inconclusive call do not appear. A number with no mark means an inactive call. Active and inactive are the calls of the source. The call rests on the fitted dose curve; in most records, active means well fitted curve in the direction sought with a large enough effect; inconclusive means small, poorly fitted or top-dose-only effect, or another doubt; inactive means no such curve, though single readings can be large; an effect the other way counts as inactive or inconclusive.

Key:
[1] = Viability qHTS for spleen associated tyrosine kinase inhibitor (SYKi) drug resistant MV4-11 cells (AID 1963824); further: nearly all actives have a fitted effect of over 35% in size
Procedure, shortened: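 CellTiter-Glo luminescence, read 10 min after reagent addition, reports viability after a 72 hr compound exposure. Cells are an MV4-11 line made resistant to SYK inhibition, seeded at 500 per well onto compound-containing plates.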

[2] = Cellular viability qHTS for adrenocortical cancer (ACC) cell line NCI-H295R (AID 1963990); further: nearly all actives have a fitted effect of over 60% in size
Procedure, shortened: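 CellTiter-Glo ATP luminescence, read 48 h after compound addition, measured viability of NCI-H295R adrenocortical cells grown serum-free with ITS. Final concentrations spanned up to 46 uM. Data normalized to DMSO and doxorubicin, fitted for IC50 and maximal response.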

[3] = Quantitative highthroughput screen to assess conditional lethalithy of NOMO1 cells grown in RPMI1640 with untreated serum (RPMI+s) (AID 1963876); further: nearly all actives have a fitted effect of over 35% in size
Procedure, shortened: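 Each medium arm—HPLM with 10% dialyzed FBS, or RPMI1640 with 5 mM glucose and 10% untreated or dialyzed FBS—was screened against an 11-point, 3-fold compound titration for 48 h at 37 °C, with CellTiter-Glo luminescence as endpoint.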
Potency means the concentration at half of the fitted maximal effect.

With Nc1ccc(O)cc1 the Potency [1] was “inactive” and the Potency [2] was “inactive”.
In the case of Fc1ccc2[nH]ccc2c1-c1nc(N2CCOCC2)c2sc(CN3CCN(CC4CC4)CC3)cc2n1, the Potency [1] is reported as 5.9 µM (active) and the Potency [2] is reported as 31.6 µM (active).
In the case of CC(C)OC(=O)CCCC=CC[C@@H]1[C@H](C=C[C@@H](O)COc2cccc(C(F)(F)F)c2)[C@H](O)C[C@@H]1O, the Potency [3] is reported as 33.2 µM (active).
For CN(Cc1ccccc1)C(=O)c1ccc(S(=O)(=O)Nc2ccccc2)cc1, the Potency [1] was 14.8 µM (active) and the Potency [2] was “inactive”.
With COc1ccc2[nH]c(C(=O)N3CCC(CC(C)(C)O)CC3)cc2c1 the Potency [1] was 18.6 µM (active) and the Potency [2] was “inactive”.
For CCN(CC)CCNc1ccc(CO)c2sc3ccccc3c(=O)c12, the Potency [1] was 3.76 µM (active) and the Potency [2] was 1.03 µM (active).
With CN1CCN(CCC(=O)N2c3ccccc3Sc3ccc(C(F)(F)F)cc32)CC1 the Potency [1] was 23.7 µM (active) and the Potency [2] was 23.1 µM (active).
With O=c1[nH]c(=O)c2[nH]c(=O)[nH]c2[nH]1 the viability, % of control [1] was 120% [at 9.25 µM] and the Potency [2] was 2.66 µM (active).
With CCNCCS(=O)(=O)NC[C@@]1(c2ccccc2)SC(NC(=O)C(C)(C)C)=NN1C(=O)C(C)(C)C the Potency [1] was 0.003 µM (active) and the Potency [2] was 0.316 µM (active).
For CN1CCN(c2ccc(Nc3ncc4cc(C#N)c(=O)n(C5CCCC5)c4n3)cc2)CC1, the Potency [1] was 0.235 µM (active) and the Potency [2] was “inactive”.
In the case of CC(=O)C1CCC2C3CCC4=CC(=O)CCC4(C)C3CCC12C (stereo not drawn), the Potency [1] is reported as 9.34 µM (active) and the Potency [2] is reported as “inactive”.
For CCCCOC(=O)NS(=O)(=O)c1sc(CC(C)C)cc1-c1ccc(Cn2ccnc2)cc1, the Potency [1] was 14.8 µM (active) and the Potency [2] was 25.1 µM (active).
